# According to PMC11006913:
# Substitutions are numbered along the chain they refer to.
# Legend:
# Assay in all cases: PBM; 200 nM protein, PBS
# Details in all cases: dsDNA, one strand shown
# VENTX [1] = biological target: T1, VENTX (Homo sapiens, UniProt O95231 78-163, R121Q)
# T1 sequence: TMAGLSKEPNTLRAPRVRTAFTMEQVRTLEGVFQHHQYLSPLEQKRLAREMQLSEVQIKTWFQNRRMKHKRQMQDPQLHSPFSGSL
# ALX4 = ALX4 (Homo sapiens, UniProt Q9H161 200-286)
# PAX4 [2] = biological target: T2, PAX4 (Homo sapiens, UniProt O43316 9-242, R200K)
# T2 sequence: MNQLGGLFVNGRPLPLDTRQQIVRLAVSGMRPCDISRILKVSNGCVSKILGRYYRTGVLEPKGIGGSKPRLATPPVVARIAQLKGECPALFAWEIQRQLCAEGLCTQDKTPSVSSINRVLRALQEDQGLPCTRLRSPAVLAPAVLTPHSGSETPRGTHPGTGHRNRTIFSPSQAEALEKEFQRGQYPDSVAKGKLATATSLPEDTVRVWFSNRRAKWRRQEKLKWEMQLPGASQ
# PRRX1 [3] = biological target: PRRX1 (Homo sapiens, UniProt P54821 80-166, F113S)
# VENTX [4] = biological target: T3, VENTX (Homo sapiens, UniProt O95231 78-163, Y115F)
# T3 sequence: T1 sequence with Y38F, Q44R
# HOXA2 [5] = biological target: HOXA2 (Homo sapiens, UniProt O43364 129-215, R185T)
# PAX4 [6] = biological target: T4, PAX4 (Homo sapiens, UniProt O43316 9-242, R200Q)
# T4 sequence: T2 sequence with K192Q
# HOXA2 [7] = biological target: HOXA2 (Homo sapiens, UniProt O43364 129-215, R185K)
# PAX4 [8] = biological target: T5, PAX4 (Homo sapiens, UniProt O43316 9-242, F177V)
# T5 sequence: T2 sequence with F169V, K192R
# MSX2 [9] = biological target: MSX2 (Homo sapiens, UniProt P35548 130-214)
# PAX4 [10] = biological target: T6, PAX4 (Homo sapiens, UniProt O43316 9-242, F177Y)
# T6 sequence: T2 sequence with F169Y, K192R
# MSX2 [11] = biological target: MSX2 (Homo sapiens, UniProt P35548 130-214, F161Y)
# VAX1 [12] = biological target: VAX1 (Homo sapiens, UniProt Q5SQQ9 86-172, T142I)
# PRRX1 [13] = biological target: PRRX1 (Homo sapiens, UniProt P54821 80-166)
# VAX1 [14] = biological target: VAX1 (Homo sapiens, UniProt Q5SQQ9 86-172, K157R)
# HOXB6 = HOXB6 (Homo sapiens, UniProt P17509 132-218, K202E)
# HOXA4 = HOXA4 (Homo sapiens, UniProt Q00056 201-287, W262F)
# Chain of HOXA4 (Q00056 201-287 W262F): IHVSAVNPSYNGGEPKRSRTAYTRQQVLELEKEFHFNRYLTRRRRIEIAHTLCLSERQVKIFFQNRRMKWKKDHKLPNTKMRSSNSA
# Chain of PRRX1 (Homo sapiens, UniProt P54821 80-166) (P54821 80-166): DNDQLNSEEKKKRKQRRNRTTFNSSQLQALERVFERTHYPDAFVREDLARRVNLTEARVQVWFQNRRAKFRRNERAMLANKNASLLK
# Chain of PRRX1 (Homo sapiens, UniProt P54821 80-166, F113S) (P54821 80-166 F113S): as the sequence (P54821 80-166) above, with F34S counted along it
# Chain of MSX2 (Homo sapiens, UniProt P35548 130-214) (P35548 130-214): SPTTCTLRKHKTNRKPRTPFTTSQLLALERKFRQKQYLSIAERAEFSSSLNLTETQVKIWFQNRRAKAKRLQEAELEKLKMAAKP
# Chain of ALX4 (Q9H161 200-286): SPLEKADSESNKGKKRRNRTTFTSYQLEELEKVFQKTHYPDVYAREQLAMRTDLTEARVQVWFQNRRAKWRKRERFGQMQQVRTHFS
# Chain of MSX2 (Homo sapiens, UniProt P35548 130-214, F161Y) (P35548 130-214 F161Y): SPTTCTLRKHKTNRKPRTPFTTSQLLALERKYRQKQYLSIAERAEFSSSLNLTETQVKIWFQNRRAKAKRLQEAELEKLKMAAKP
# Chain of HOXA2 (Homo sapiens, UniProt O43364 129-215, R185T) (O43364 129-215 R185T): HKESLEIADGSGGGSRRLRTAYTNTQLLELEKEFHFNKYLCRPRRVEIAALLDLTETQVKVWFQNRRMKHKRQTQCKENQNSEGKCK
# Chain of HOXB6 (P17509 132-218 K202E): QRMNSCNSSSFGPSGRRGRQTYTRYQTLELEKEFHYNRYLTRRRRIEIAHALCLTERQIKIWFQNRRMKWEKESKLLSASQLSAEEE
# Chain of VAX1 (Homo sapiens, UniProt Q5SQQ9 86-172, K157R) (Q5SQQ9 86-172 K157R): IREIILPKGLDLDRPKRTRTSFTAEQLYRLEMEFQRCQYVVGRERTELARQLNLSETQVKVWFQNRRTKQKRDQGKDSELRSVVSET
# Chain of VAX1 (Homo sapiens, UniProt Q5SQQ9 86-172, T142I) (Q5SQQ9 86-172 T142I): as the sequence (Q5SQQ9 86-172 K157R) above, with T57I, R72K counted along it
# Chain of HOXA2 (Homo sapiens, UniProt O43364 129-215, R185K) (O43364 129-215 R185K): as the sequence (O43364 129-215 R185T) above, with T57K counted along it
Sequence,binding signal (VENTX [1]),binding signal (ALX4),binding signal (PAX4 [2]),binding signal (PRRX1 [3]),binding signal (VENTX [4]),binding signal (HOXA2 [5]),binding signal (PAX4 [6]),binding signal (HOXA2 [7]),binding signal (PAX4 [8]),binding signal (MSX2 [9]),binding signal (PAX4 [10]),binding signal (MSX2 [11]),binding signal (VAX1 [12]),binding signal (PRRX1 [13]),binding signal (VAX1 [14]),binding signal (HOXB6),binding signal (HOXA4)
CCAATTAG,"12.3 upbm affinity estimate (log intensity, higher = more binding, comparable within an allelic series)","14.1 upbm affinity estimate (log intensity, higher = more binding, comparable within an allelic series)","11.7 upbm affinity estimate (log intensity, higher = more binding, comparable within an allelic series)","11.2 upbm affinity estimate (log intensity, higher = more binding, comparable within an allelic series)","11.9 upbm affinity estimate (log intensity, higher = more binding, comparable within an allelic series)","12.9 upbm affinity estimate (log intensity, higher = more binding, comparable within an allelic series)","12.2 upbm affinity estimate (log intensity, higher = more binding, comparable within an allelic series)","13.3 upbm affinity estimate (log intensity, higher = more binding, comparable within an allelic series)","10.4 upbm affinity estimate (log intensity, higher = more binding, comparable within an allelic series)","14 upbm affinity estimate (log intensity, higher = more binding, comparable within an allelic series)","10.8 upbm affinity estimate (log intensity, higher = more binding, comparable within an allelic series)","13.7 upbm affinity estimate (log intensity, higher = more binding, comparable within an allelic series)","12.6 upbm affinity estimate (log intensity, higher = more binding, comparable within an allelic series)","13.4 upbm affinity estimate (log intensity, higher = more binding, comparable within an allelic series)","12.9 upbm affinity estimate (log intensity, higher = more binding, comparable within an allelic series)",,
TAATTGGA,"11.7 upbm affinity estimate (log intensity, higher = more binding, comparable within an allelic series)","14 upbm affinity estimate (log intensity, higher = more binding, comparable within an allelic series)",,"11.4 upbm affinity estimate (log intensity, higher = more binding, comparable within an allelic series)",,"12.5 upbm affinity estimate (log intensity, higher = more binding, comparable within an allelic series)","12 upbm affinity estimate (log intensity, higher = more binding, comparable within an allelic series)",,,"14 upbm affinity estimate (log intensity, higher = more binding, comparable within an allelic series)",,"13.6 upbm affinity estimate (log intensity, higher = more binding, comparable within an allelic series)",,"13.4 upbm affinity estimate (log intensity, higher = more binding, comparable within an allelic series)",,,
ATTAATGC,,,"11.7 upbm affinity estimate (log intensity, higher = more binding, comparable within an allelic series)",,,,"11.7 upbm affinity estimate (log intensity, higher = more binding, comparable within an allelic series)",,"10.4 upbm affinity estimate (log intensity, higher = more binding, comparable within an allelic series)",,"11 upbm affinity estimate (log intensity, higher = more binding, comparable within an allelic series)",,,,,,
ACAATTAG,"11.8 upbm affinity estimate (log intensity, higher = more binding, comparable within an allelic series)",,,,"11.6 upbm affinity estimate (log intensity, higher = more binding, comparable within an allelic series)",,,,,"13.7 upbm affinity estimate (log intensity, higher = more binding, comparable within an allelic series)",,"13.3 upbm affinity estimate (log intensity, higher = more binding, comparable within an allelic series)",,,,,
AATTAGTA,"11.7 upbm affinity estimate (log intensity, higher = more binding, comparable within an allelic series)","13.7 upbm affinity estimate (log intensity, higher = more binding, comparable within an allelic series)","11.7 upbm affinity estimate (log intensity, higher = more binding, comparable within an allelic series)","11.1 upbm affinity estimate (log intensity, higher = more binding, comparable within an allelic series)","11.5 upbm affinity estimate (log intensity, higher = more binding, comparable within an allelic series)",,"11.9 upbm affinity estimate (log intensity, higher = more binding, comparable within an allelic series)",,"10.5 upbm affinity estimate (log intensity, higher = more binding, comparable within an allelic series)","13.3 upbm affinity estimate (log intensity, higher = more binding, comparable within an allelic series)","10.9 upbm affinity estimate (log intensity, higher = more binding, comparable within an allelic series)","12.9 upbm affinity estimate (log intensity, higher = more binding, comparable within an allelic series)",,,,"9.94 upbm affinity estimate (log intensity, higher = more binding, comparable within an allelic series)","11.5 upbm affinity estimate (log intensity, higher = more binding, comparable within an allelic series)"
AATTAAAT,,"13.9 upbm affinity estimate (log intensity, higher = more binding, comparable within an allelic series)","11.8 upbm affinity estimate (log intensity, higher = more binding, comparable within an allelic series)","11.3 upbm affinity estimate (log intensity, higher = more binding, comparable within an allelic series)",,,"12.2 upbm affinity estimate (log intensity, higher = more binding, comparable within an allelic series)",,"10.8 upbm affinity estimate (log intensity, higher = more binding, comparable within an allelic series)","13.6 upbm affinity estimate (log intensity, higher = more binding, comparable within an allelic series)","11.3 upbm affinity estimate (log intensity, higher = more binding, comparable within an allelic series)","13.1 upbm affinity estimate (log intensity, higher = more binding, comparable within an allelic series)",,"13.4 upbm affinity estimate (log intensity, higher = more binding, comparable within an allelic series)",,,"11.4 upbm affinity estimate (log intensity, higher = more binding, comparable within an allelic series)"
AATTAGCG,"11.9 upbm affinity estimate (log intensity, higher = more binding, comparable within an allelic series)","13.9 upbm affinity estimate (log intensity, higher = more binding, comparable within an allelic series)","11.8 upbm affinity estimate (log intensity, higher = more binding, comparable within an allelic series)","11 upbm affinity estimate (log intensity, higher = more binding, comparable within an allelic series)","11.6 upbm affinity estimate (log intensity, higher = more binding, comparable within an allelic series)","12.6 upbm affinity estimate (log intensity, higher = more binding, comparable within an allelic series)","12.3 upbm affinity estimate (log intensity, higher = more binding, comparable within an allelic series)",,"10.4 upbm affinity estimate (log intensity, higher = more binding, comparable within an allelic series)","13.5 upbm affinity estimate (log intensity, higher = more binding, comparable within an allelic series)","11 upbm affinity estimate (log intensity, higher = more binding, comparable within an allelic series)","13 upbm affinity estimate (log intensity, higher = more binding, comparable within an allelic series)","12.4 upbm affinity estimate (log intensity, higher = more binding, comparable within an allelic series)","13.3 upbm affinity estimate (log intensity, higher = more binding, comparable within an allelic series)","12.5 upbm affinity estimate (log intensity, higher = more binding, comparable within an allelic series)",,
GACAATTA,,,,"11 upbm affinity estimate (log intensity, higher = more binding, comparable within an allelic series)",,,,,,"13.8 upbm affinity estimate (log intensity, higher = more binding, comparable within an allelic series)",,"13.4 upbm affinity estimate (log intensity, higher = more binding, comparable within an allelic series)",,"13.2 upbm affinity estimate (log intensity, higher = more binding, comparable within an allelic series)",,"9.96 upbm affinity estimate (log intensity, higher = more binding, comparable within an allelic series)",
CAATTACA,,,,"10.9 upbm affinity estimate (log intensity, higher = more binding, comparable within an allelic series)",,,,,,"13.7 upbm affinity estimate (log intensity, higher = more binding, comparable within an allelic series)",,"13.3 upbm affinity estimate (log intensity, higher = more binding, comparable within an allelic series)",,"13.2 upbm affinity estimate (log intensity, higher = more binding, comparable within an allelic series)",,"9.87 upbm affinity estimate (log intensity, higher = more binding, comparable within an allelic series)",
